This is an account of results in PubChem BioAssay (NCATS).

Experiment [1] can be described thus: qHTS to identify inhibitors of the type 1 interferon - major histocompatibility complex class I in skeletal muscle: primary screen against the NCATS LOPAC collection (AID 1347405).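 Also: lytic HiBiT luminescence reporting HLA-B protein level.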 Also: potency is read from the fitted curve at half-maximal effect. The essentials: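 Luminescence from HiBiT fused to endogenous HLA-B in CRISPR-engineered human myoblasts served as the read-out. Cells received 4.0 ng/ml IFN-beta plus compound (seven concentrations, 1:4.3 steps, highest 46 uM final) for 24 hrs before lytic detection.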
For orientation: Quantitative high-throughput screening tests each substance at several concentrations.

Experiment [2] can be described thus: qHTS for inhibitors of adenylyl cyclases using a fission yeast platform: a pilot screen against the NCATS LOPAC library (AID 1347410). The essentials:
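Read-out: fbp1-GFP fluorescence by laser scanning cytometry (488 nm laser), a gain of signal when AC/cAMP-PKA signalling is inhibited. Strain CHP2027 expressing AC9, GNAS and PDE4D2; compounds at up to 57 µM; 18 h, 30C.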

Experiment [3] can be described thus: Validation qHTS assay for inhibitors of Activation Induced Cytidine Deaminase (AID): UDG Counterscreen signal (AID 1347427). In short, it runs like this:
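Counterscreen read of UDG activity (2 U/mL, 4/3x) in the FRET deamination format with AID (1 uM, 4/3x), DJC20/DJC23 substrates (250 nM, 4x), 4 h at room temperature. NaOH stop, fluorescence at 560 ex/665 em.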

Experiment [4] can be described thus: Primary qHTS for inhibitors of La Crosse Virus (LACV) - induced cell death in SH-SY5Y cells (AID 1508616).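 Also: top concentration of the series differs between compounds; higher means more rescue of cells from virus-induced death.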 In short, it runs like this:
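Protection against LACV-induced cell death is scored in SH-SY5Y cells exposed to compounds and virus (0.01 MOI) for 6 days. Data normalized to virus-infected DMSO wells and virus-free DMSO wells.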

Experiment [5] deals with Single-stranded DNA cytosine deaminase (Homo sapiens) (UniProt Q9GZX7). As to the kind of experiment: Validation qHTS assay for inhibitors of Activation Induced Cytidine Deaminase (AID): AID signal (AID 1347429). In short, it runs like this: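 Fluorescence at 540 nm excitation and 590 nm emission reports ssDNA cytosine deamination by AID, with UDG in the same well. Compound-treated reactions ran 4 hr at room temperature with DJC20/DJC23 substrate, followed by 30 min NaOH treatment.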
Sequence of Single-stranded DNA cytosine deaminase (Homo sapiens) (Q9GZX7 whole entry, looked up): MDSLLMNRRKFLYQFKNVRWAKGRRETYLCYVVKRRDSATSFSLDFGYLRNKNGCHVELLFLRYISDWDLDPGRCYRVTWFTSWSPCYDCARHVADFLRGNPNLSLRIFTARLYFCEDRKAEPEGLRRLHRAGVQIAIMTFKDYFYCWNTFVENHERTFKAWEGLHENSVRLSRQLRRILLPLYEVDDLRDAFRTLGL

The nature of experiment [6]: qHTS to identify inhibitors of the type 1 interferon - major histocompatibility complex class I in skeletal muscle: primary screen against the NCATS Pharmaceutical Collection (AID 1347407).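 Also: luminescence of HiBiT knocked into endogenous HLA-B as interferon-induced MHC class I level.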 The essentials:
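HLA-B HiBiT myoblasts, dexamethasone-free growth medium + 4 ng/ml IFN-b; compounds pinned 1 h after seeding, […] from 46 uM; 24 h, 37 C, 5% CO2; lytic HiBiT detection, 10 min RT, luminescence.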

Molecules are shown by their SMILES. Results filed as inconclusive are left out. Calls of active or inactive are those of the source. Calls follow the shape of the dose curve; as a rule, active = well fitted curve in the direction sought with a large enough effect; inconclusive = small, poorly fitted or top-dose-only effect, or another doubt; inactive = no such curve, though single readings can be large; an effect the other way counts as inactive or inconclusive.

For the molecule `CC1CN(S(=O)(=O)c2cccc3cnccc23)CCN1` (centres undefined), the Potency result in experiment [1], in experiment [3] and in experiment [4] was “inactive” throughout. Moreover, the molecule was called inactive in experiment [2].
For the molecule `Cc1ccc(O)c(N=Nc2ccccc2)n1`, the Potency result in experiment [1], in experiment [3] and in experiment [4] was “inactive” each time. In experiment [2], the result was inactive.
As for `Cn1c(=O)c2[nH]c(-c3ccccc3)nc2n(C)c1=O`, the Potency entry in experiment [1], in experiment [3] and in experiment [5] was “inactive” throughout.
On to `O=[N+]([O-])c1ccc(CSc2ncnc3c2ncn3[C@@H]2O[C@H](CO)[C@@H](O)[C@H]2O)cc1`, for which the Potency result in experiment [1], in experiment [3], in experiment [5] and in experiment [4] was “inactive” throughout.
Regarding `CCCC(=O)OC[C@@H](OC(=O)CCC)[C@@H](OC(=O)CCC)[C@H](Cn1c2nc(=O)[nH]c(=O)c-2nc2cc(C)c(C)cc21)OC(=O)CCC`, the Potency entry in experiment [6] is “inactive”.
Turning to `O=Nc1ccc2oc(=O)ccc2c1`, the Potency result in experiment [1], in experiment [5] and in experiment [4] was “inactive” throughout. In experiment [2], the result was inactive.
Turning to `CN(C)CCC(c1ccc(Cl)cc1)c1ccccn1` (centres undefined), the Potency result in experiment [1], in experiment [3] and in experiment [4] was “inactive” throughout. In addition, the molecule was classed as inactive in experiment [2].
With `CN1C2CCC1CC(OC(=O)C(O)c1ccccc1)C2` (centres undefined), the Potency result in experiment [1], in experiment [5] and in experiment [4] was “inactive” throughout. The outcome in experiment [2] was inactive.
For the molecule `CCOC(=O)C1=C(C)NC(C)=C(C(=O)OCC)C1c1c(F)c(F)c(F)c(F)c1F`, in experiment [1], the Potency was 20 µM (active). The Potency result in experiment [5] and in experiment [4] was “inactive” throughout.
With `C[N+]1(C)C2CC(OC(=O)[C@H](CO)c3ccccc3)CC1C1OC12` (some centres undefined), the Potency result in experiment [1] and in experiment [4] was “inactive” throughout. For the same molecule, in experiment [2], the molecule was classed as inactive.
In the case of `OC[C@H]1O[C@@H](n2cnc3c(NC4CCCCC4)ncnc32)[C@H](O)[C@@H]1O`, the Potency entry in experiment [1], in experiment [3] and in experiment [5] was “inactive” throughout.
Take `S=C(S)OC1CC2CC1C1CCCC21` (centres undefined): the Potency entry in experiment [1], in experiment [3] and in experiment [4] was “inactive” each time. In addition, the molecule was called inactive in experiment [2].
Take `CNCC[C@H](Oc1ccc(C(F)(F)F)cc1)c1ccccc1`: the Potency result in experiment [1] and in experiment [4] was “inactive” in each case. The result in experiment [2] was inactive.
